C diff HTS: C. difficile growth inhibitors, primary screen, HTS. Clostridium difficile clinical isolate growth, OD600, 24 h; active compounds read low. growth activity, negative = inhibition, % at 16 µg/mL (by protocol). 86,000 compounds, 0.25% hits;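 active = mean growth activity at or below -80% and every replicate also at or below -80%; inconclusive = mean at or below -80% but some replicate above -80%; inactive = mean growth activity above -80%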;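 also: 0% = DMSO wells and -100% = levofloxacin 16 µg/mL wells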
Pf Dd2 growth: P. falciparum Dd2 growth inhibitors, primary screen, SYBR Green fluorescence, single dose replicates; AID 1159554, 2015; 72 h; active compounds read low; activity change, % at 10 µM; 94,000 compounds, 2.3% hits; in the data active = activity change below about -80%; inconclusive = no clear call, values can overlap the other calls
T cruzi growth-1: T. cruzi intracellular proliferation inhibitors, primary screen, cell-based, beta-gal Tulahuen parasites, NIH3T3 host, luminescence | T. cruzi beta-gal in NIH3T3, GalScreen luminescence, 90 h | inhibition, % at 8.34 µM | 77,000 compounds, 5.9% hits;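 active = mean inhibition above about 93%, with at least 55% of replicates each passing it, limit read from the data, passing the limit was not always enough; inconclusive = only one of those two conditions holds; inactive = neither condition holds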
T cruzi growth-2: T. cruzi intracellular proliferation inhibitors, confirmation, cell-based, NIH3T3 host, beta-gal parasite, luminescence, cherry-pick | T. cruzi beta-gal in NIH3T3, GalScreen luminescence, 90 h | shares compounds with T cruzi growth-1 | AID 651739, 2012 | inhibition, % at 8.35 µM | 5,600 compounds, 72% hits;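 active = mean replicate inhibition above about 95% and at least 55% of replicates individually reaching it, limit read from the data; inconclusive = only one of the two criteria is met; inactive = neither criterion is met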
T cruzi growth-3: inhibitors of intracellular T. cruzi replication, confirmation, NIH3T3 host cells, beta-gal parasites, cherry-pick, set 2 | shares compounds with T cruzi growth-1 | T. cruzi beta-gal in NIH3T3, GalScreen luminescence, 90 h | inhibition, % at 2.09 µM | 5,600 compounds, 21% hits;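 active = mean inhibition above about 95%, with at least 55% of replicates also reaching it, limit read from the data; inconclusive = meets just one of the two conditions; inactive = meets neither condition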;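 also: plate controls were neutral control median for no effect and positive control median for full effect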
3T3 cytotox: cytotoxicity in mouse NIH/3T3 fibroblasts, confirmation, cytotoxicity control for T. cruzi proliferation inhibitor project, cell-based, cherry-pick, single point | shares compounds with T cruzi growth-1 | NIH/3T3 viability, CellTiter-Glo ATP luminescence, 90 h | cytotoxicity (signal decrease), % at 8.35 µM | 5,600 compounds, 14% hits;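 active = mean signal decrease across replicates above about 35% based on untreated-well scatter, with enough replicates individually passing, limit read from the data; inconclusive = no rule stated though some were filed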;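 also: 0% = median of neutral control wells and 100% = median of positive control wells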
NIH3T3 tox 2: NIH/3T3 fibroblast cytotoxicity, confirmation, cytotoxicity control, cell-based, cherry-pick, single point, set 2; shares compounds with T cruzi growth-1; NIH/3T3 viability, CellTiter-Glo ATP luminescence, 90 h; inhibition, % at 24.9 µM; 5,600 compounds, 56% hits; AID 651744, 2012;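 active = mean loss of cell viability signal at or above a set limit, and enough replicates individually reaching it; inconclusive = meets only the mean limit or only the replicate share; inactive = meets neither condition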;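 also: 0% = median of neutral control wells and 100% = median of positive control wells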
* hit, by the source's call; ? = inconclusive; / = no result given; ! = not confirmed by another sample. Hits are enriched below; roughly 6.7% of the tested compounds scored in any of these assays.

SMILES	C diff HTS	Pf Dd2 growth	T cruzi growth-1	T cruzi growth-2	T cruzi growth-3	3T3 cytotox	NIH3T3 tox 2
N#C[C@H]1[C@H](c2ccccc2C2=CCCCC2)[C@H](CO)N1C(=O)NC1CCCCC1	6	-55	/	/	/	/	/
N#C[C@@H]1[C@@H](c2ccccc2)[C@H](CO)N1S(=O)(=O)c1ccc(F)cc1	-3	13	50	/	/	/	/
COc1ccc(C#Cc2ccc3c(c2)[C@H]2[C@H](CCN2C(=O)C2CC2)[C@H](CO)N3)cc1	-11	-46	104*	110*	67	0	41*
N#C[C@H]1[C@@H](c2ccc(C#Cc3cccc(F)c3)cc2)[C@@H](CO)N1C(=O)C1CCOCC1	15	3	22	/	/	/	/
Cc1noc(C)c1S(=O)(=O)Nc1ccc2c(c1)C(=O)N([C@@H](C)CO)C[C@@H](C)[C@@H](CN(C)Cc1ccc(C(=O)Nc3ccccc3N)cc1)O2	/	-79	?	100*	81	-6	33*
COc1ccccc1CN1CC[C@@H]2[C@@H](CO)Nc3ccc(-c4ccc(C(=O)N(C)C)cc4)cc3[C@@H]21	-16	-45	89	/	/	/	/
C[C@@H]1CCCCO[C@@H](CN(C)Cc2ccc(Cl)c(Cl)c2)[C@@H](C)CN([C@@H](C)CO)C(=O)c2cc(NS(=O)(=O)c3cccs3)ccc2O1	10	-42	?	97*	71	-56	51*
C[C@@H]1CN([C@@H](C)CO)C(=O)c2c(c3ccccc3n2C)-c2ccccc2CO[C@H]1CN(C)S(=O)(=O)c1cccc(F)c1	8	-67	91	/	/	/	/
CN1c2ccc(-c3cccc(C#N)c3)cc2[C@@H]2[C@@H](CCN2S(=O)(=O)c2ccccc2)[C@@H]1CO	9	-4	116*	99*	85	51*	14
CCCNC(=O)C[C@H]1CC[C@@H]2[C@@H](COc3ccc(NS(=O)(=O)c4ccccc4C)cc3C(=O)N2C)O1	1	-12	50	/	/	/	/
Cc1noc(C)c1NC(=O)Nc1ccc2c(c1)C(=O)N([C@H](C)CO)C[C@@H](C)[C@H](CN(C)S(=O)(=O)c1ccc(Cl)cc1)OCCCC[C@@H](C)O2	/	-75	82	/	/	/	/
C[C@@H]1CCCCO[C@H](CN(C)C(=O)Nc2ccccc2)[C@@H](C)CN([C@H](C)CO)C(=O)c2cc(NC(=O)Nc3cccc4ccccc34)ccc2O1	/	-32	52	/	/	/	/
O=C(NC[C@@H]1N[C@@H](CO)[C@H]1c1ccc(-c2ccccc2F)cc1)c1ccccc1	27	-12	109*	107*	34	5	104*
C[C@@H]1CCCCO[C@H](CN(C)C(=O)Nc2ccc(C(F)(F)F)cc2)[C@@H](C)CN([C@@H](C)CO)C(=O)c2cc(NC(=O)CCC(F)(F)F)ccc2O1	-3	-73	94	/	/	/	/
C[C@@H]1CN([C@H](C)CO)C(=O)c2cc(C#Cc3ccccc3F)cnc2O[C@@H]1CN(C)C(=O)Cc1ccncc1	8	-79	76	/	/	/	/
C[C@H](NC(=O)[C@@H]1[C@@H](CO)[C@@H]2Cn3c(ccc(-c4ccccc4F)c3=O)[C@H]1N2)c1ccccc1	-6	-5	-12	/	/	/	/
C[C@@H]1CN([C@H](C)CO)S(=O)(=O)c2ccc(-c3cccc(C(=O)N(C)C)c3)cc2O[C@@H]1CN(C)C(=O)Nc1ccc(F)cc1	-3	-19	22	/	/	/	/
C[C@H](CO)N1C[C@H](C)[C@H](CN(C)Cc2ccc(Oc3ccccc3)cc2)Oc2ccc(NC(=O)c3ccncc3)cc2CC1=O	-14	-1	102*	102*	52	26	103*
C/C=C/c1cnc2c(c1)C(=O)N([C@H](C)CO)C[C@H](C)[C@H](CN(C)C(=O)Nc1ccccc1F)O2	2	30	19	/	/	/	/
COc1ccc(S(=O)(=O)Nc2ccc3c(c2)CC(=O)N([C@@H](C)CO)C[C@H](C)[C@@H](CN(C)S(=O)(=O)c2cn(C)cn2)O3)cc1	-8	35	-31	/	/	/	/
C[C@H](CO)N1C[C@H](C)[C@H](CN(C)Cc2ccccc2)Oc2cc(-c3ccccc3)ccc2S1(=O)=O	12	-34	113*	105*	81	6	106*
C[C@@H]1CN([C@H](C)CO)C(=O)CCCn2cc(nn2)CO[C@@H]1CN(C)C(=O)c1ccc(N2CCN(C)CC2)cc1	1	2	120*	-38	-60	-12	-15
C[C@@H]1CN([C@@H](C)CO)C(=O)c2cc(NC(=O)CCCN(C)C)ccc2O[C@@H](C)CCCCO[C@@H]1CN(C)C(=O)Nc1ccc2c(c1)OCO2	-3	-33	/	/	/	/	/
O=C(C1CCOCC1)N1CC[C@H]2[C@H](CO)Nc3ccc(-c4cccc(F)c4)cc3[C@H]21	-6	-12	72	/	/	/	/
O=C(C[C@H]1CC[C@H]2[C@@H](COC[C@H](O)CN2Cc2cc(F)ccc2F)O1)N1CCc2ccccc2C1	-4	-37	98*	79	0	-8	16
SMILES	C diff HTS	Pf Dd2 growth	T cruzi growth-1	T cruzi growth-2	T cruzi growth-3	3T3 cytotox	NIH3T3 tox 2
C[C@H](CO)N1C[C@H](C)[C@H](CN(C)Cc2cccc(C(F)(F)F)c2)Oc2ncc(-c3ccccc3)cc2C1=O	7	-35	119*	99*	7	13	-28
COc1ccc(NC(=O)N2CC(=O)N3[C@@H](CO)[C@@H](c4ccc(-c5ccc(C)cc5)cc4)[C@@H]3C2)cc1	-11	-3	/	/	/	/	/
C[C@@H]1CN([C@H](C)CO)C(=O)c2cc(C#C[C@@H](C)O)cnc2O[C@@H]1CN(C)C(=O)c1ccncc1	0	8	92	/	/	/	/
COc1ccc(S(=O)(=O)N(C)C[C@@H]2Oc3cc(-c4cccc(F)c4)ccc3S(=O)(=O)N([C@@H](C)CO)C[C@@H]2C)cc1	8	-69	/	/	/	/	/
COc1cccc(S(=O)(=O)N(C)C[C@@H]2Oc3ncccc3C(=O)N([C@H](C)CO)C[C@@H]2C)c1	2	29	9	/	/	/	/
CN(C)C(=O)c1ccc(-c2ccc([C@@H]3[C@H]4CN(C(=O)C5CCCC5)CCCCN4[C@H]3CO)cc2)cc1	-13	10	114*	80	60	38*	38*
COc1cccc(NC(=O)N(C)C[C@H]2Oc3cc(-c4ccccc4OC)ccc3S(=O)(=O)N([C@H](C)CO)C[C@H]2C)c1	-2	-34	/	/	/	/	/
C[C@@H]1CN([C@@H](C)CO)C(=O)c2cccc(NC(=O)Nc3ccc(F)cc3)c2O[C@@H]1CN(C)C(=O)Nc1ccc(F)cc1	5	-39	31	/	/	/	/
COc1ccc(NC(=O)Nc2ccc3c(c2)C(=O)N([C@@H](C)CO)C[C@@H](C)[C@H](CN(C)C(=O)C2CCCCC2)OCCCC[C@@H](C)O3)cc1	-6	-25	?	?	16	-4	-2

Bioassay records (PubChem BioAssay)
